The entries come from a sample that favours hits as a whole.
Shiga toxin inh = blocks Shiga toxin action in Vero cells. hit rate 9.2% among 290,000. AID 2315. inhibition, % at 38.7 µM. Vero cells, Shiga toxin protein synthesis inhibition reporter; in the data active means inhibition mostly above about 28%, no sharp cut-off; inactive means mostly below about 43%; further: 0% is about no effect
Lassa entry inh = inhibitors of Lassa virus binding or cell entry. Potency, µM (doses to about 37.9 µM), for inactives: top-dose activity change, negative = inhibition, actives largely listed as inhibitors. hit rate 1.2% among 300,000. Lassa virus pseudotype entry inhibition, cell reporter; calls by dose curve; tested in HEK293 cells; further: potency means the concentration at half of the fitted maximal effect; on the % scale 0 is the no-effect control and ±100 the full control effect; nearly all actives have a fitted effect of over 50% in size
Vaccinia Venus = vaccinia inhibition (Venus reporter) | Vaccinia virus Venus reporter expression, fluorescence | Potency, µM (top dose mostly 36.5 µM), for inactives: at the top dose activity change, negative = inhibition, hits mostly inhibitors | hit rate 0.46% among 330,000 | AID 720580; calls by dose curve; tested in A549 cells; further: potency means the concentration at half of the fitted maximal effect; on the % scale 0 is the no-effect control and ±100 the full control effect; nearly all actives have a fitted effect of over 30% in size
MARV entry inh = blocks Marburg virus binding to or entry into cells. Marburg virus pseudotyped entry inhibition, cell reporter. Potency, µM (highest dose often 37.8 µM), inactives show at the highest dose activity change, negative = inhibition, actives largely listed as inhibitors. hit rate 1.8% among 300,000. AID 540276; calls by dose curve; tested in HEK293 cells; further: potency means the concentration at half of the fitted maximal effect; on the % scale 0 is the no-effect control and ±100 the full control effect
VACV mCherry inh = vaccinia inhibition (mCherry reporter) | Vaccinia virus mCherry reporter infection, fluorescence | Potency, µM (series often up to 36.5 µM), for inactives: at the top dose activity change, negative = inhibition, usual class: inhibitors | hit rate 0.63% among 310,000; calls by dose curve; tested in A549 cells; further: potency means the concentration at half of the fitted maximal effect; on the % scale 0 is the no-effect control and ±100 the full control effect; nearly all actives have a fitted effect of over 35% in size
CHX counter = counter-screen hit for Shiga toxin inhibitors, cycloheximide | hit rate 12% among 300,000 | cell reporter, cycloheximide protein synthesis inhibition counterscreen | max response, %; in the data active means max response mostly above about 13%, no sharp cut-off; inactive means mostly below about 14%; further: read at 38.3 µM for the half of the compounds with a filed dose; 0% is about no effect
* hit, by the source's call; i = inactive; ? = inconclusive; . = not tested or not shown; ! = not confirmed by another sample; [ ] = another dose, or the depositor's remark.

SMILES	Shiga toxin inh	Lassa entry inh	Vaccinia Venus	MARV entry inh	VACV mCherry inh	CHX counter
COCC1CCN(Cc2nc(Cc3ccccc3Cl)no2)CC1	4.2	3.8%	8.0%	?	-3.4%	1.4
Cc1nc(NC(=O)c2cc3c(s2)CCCCC3)sc1C(=O)N(C)C	102.0*	-22.9%	.	17.1%	.	21.2*
O=C(CC1C(=O)NCCN1Cc1ccccn1)NCCc1ccccc1F (centres undefined)	36.2*	19.0%	-6.3%	14.1%	i	15.0
O=C(Nc1ccccc1OC(F)F)c1cc2c(s1)CCC2	43.3*	.	-13.6%	.	-21.7%	39.9*
Fc1ccc(CNc2nc(-c3ccco3)cc(C(F)(F)F)n2)cc1	4.6	-20.7%	.	9.2µM*	.	2.4
COC(=O)c1ccc(OC(=O)CCN2c3ccccc3Sc3ccccc32)cc1	-12.0	6.5%	4.4%	23.2%	-16.1%	-2.7
COc1ccc2nc(C)cc(N/N=C/c3ccccc3)c2c1	.	?	?	?	14.1µM*	.
CCN(CC)S(=O)(=O)c1ccc(C(=O)Nc2ccc3c(c2)OCCO3)cc1	38.3	?	.	7.4%	.	20.2*
C[C@@H](C(=O)Nc1ccc2c(c1)OCO2)n1c(=O)[nH]c2ccccc2c1=O	29.3*	6.1%[46.1 µM]	-17.2%	13.5%[46.1 µM]	-24.9%	14.0
COc1ccc(CCNC(=O)C2c3ccccc3C(=O)N2Cc2ccccc2)cc1OC (centres undefined)	.	-4.5%[46.1 µM]	-7.6%	.	-9.6%	.
CCN(c1cccc(C)c1)S(=O)(=O)c1nnc(NC(=O)c2cccs2)s1	.	10µM*	-4.9%	.	-3.0%	.
Cc1ccccc1SCC(=O)NNC(=O)c1ccccc1O	-4.4	.	.	.	.	3.2
O=c1oc2ccccc2c2c1C1O[C@](c3ccsc3)(Cc3c1ccc1ccccc31)O2	i	.	.	.	.	19.0*
O=S(=O)(Nc1ccc(-c2ccc(N3CCCC3)nn2)cc1)c1cccc(C(F)(F)F)c1	.	4.3%[46.1 µM]	-15.8%	.	-24.1%	.
COc1ccc(/C=C2\NC(=O)C(C=NCc3ccccc3)=C2O)cc1	27.7	?	-13.9%	14.3%	-7.5%	9.8
N#C/C(=N/Nc1ccc(OC(F)(F)F)cc1)C(N)=S	75.4*	.	.	.	.	56.7*
C=C1CCC[C@]2(C)C[C@H]3OC(=O)C(CN[C@@H](C)c4ccccc4)[C@H]3CC12 (some centres undefined)	-7.1	?	?	?	?	-2.1
CCOc1ccc(N2C(=O)CC(Sc3nc(C)cc(C)n3)C2=O)cc1 (centres undefined)	-1.6	11.1%	-13.7%	3.8%	-10.5%	5.6
O=C(O)c1ccccc1NC(=S)NC(=O)c1sc2ccccc2c1Cl	38.4	.	-15.1%	.	i	18.4
Cc1ccc2sc(NNC(=O)c3cc(=O)c4ccccc4o3)nc2c1C	43.6*	.	-14.8%	.	?	15.6*
CC(=O)/C(N=Nc1ccc(SC(F)F)cc1)=C(\C)O	59.3*	.	.	.	.	44.3*
O=C(Nc1cccc(C(F)(F)F)c1)c1cc[n+]([O-])cc1	-5.0	4.4%	4.9%	-3.1%[46.1 µM]	-4.9%	-0.8
N#Cc1ccccc1NC(=O)CSc1nccn1CCc1ccccc1	78.2*	2.4%	-2.4%	5.9%	i	37.4*
CCOC(=O)C1=C(CS(=O)(=O)c2cccc(C(F)(F)F)c2)NC(=O)NC1c1cccc(OC)c1 (centres undefined)	.	-2.4%[46.1 µM]	-9.6%	?	-11.0%	.
O=C(Nc1ccc2c(c1)OCCO2)C1CCN(C(=O)c2ccc(Br)cc2)CC1	41.1	30.5%	-6.5%	11.1%	-13.9%	17.7*
SMILES	Shiga toxin inh	Lassa entry inh	Vaccinia Venus	MARV entry inh	VACV mCherry inh	CHX counter
COc1ccc(OCC(=O)OCC(=O)NC2CCCC2)cc1	.	2.3%	-3.3%	8.5%	-15.0%	.
CCN(CC)Cc1c(O)ccc2occ(C(=O)c3ccccc3)c12	78.0*	.	.	.	.	39.1*
C/C(=N\OCC(=O)Nc1ccccc1Br)c1cccs1	55.1*	.	.	.	.	28.0*
CC(C)NC(=O)C1(C)CCN1CCC(=O)c1ccccc1 (centres undefined)	.	.	-3.5%	.	3.9%	.
O=C(O)c1cnc2ccccc2n1	-15.6	-15.1%	.	-34.5%	.	-3.6
Cc1cc(C(=O)N2CCC(C)(C(=O)NS(=O)(=O)C3CC3)C2)n(C(C)(C)C)n1 (centres undefined)	.	.	10.8%	.	63.6%	.
CCOC(=O)/C(C#N)=C1\Nc2ccccc2N=C1N(CC(C)C)CC(C)C	-13.4	-3.5%	-1.0%	?	-7.8%	3.7
CCOC(=O)c1ccc(COC(=O)c2ccc3c(c2)-c2ccccc2C3=O)cc1	-11.5	?	-4.9%	24.7%	-13.6%	-3.2
COc1ccc(Nc2nccc(-c3ccc([N+](=O)[O-])cc3)n2)cc1	3.2	-27.8%[46.1 µM]	-14.3%	?	-24.8%	-0.4
CCS(=O)(=O)c1ncc(Cl)c(C(=O)Nc2ccc(S(=O)(=O)N3CCC(C)CC3)cc2)n1	-13.3	?	17.8µM*	?	?	-1.4
Cc1ccc(OCC(=O)OCc2cc(=O)n3nc(C4CCCCC4)sc3n2)cc1C	.	1.2%[46.1 µM]	3.2%	.	-10.3%	.
Cc1ccc(Cn2ccsc2=NC(=O)COC(=O)c2ccc(NC(=O)CC#N)cc2)cc1	.	?	-11.0%	?	-12.3%	.
O=C(COC(=O)c1ccc(O)cc1)NC1CCCC1	16.3	.	.	.	.	19.4
O=S(=O)(Nc1cccc(-c2ccc(N3CCCCCC3)nn2)c1)c1ccc(F)cc1	84.6*	?	-18.3%	-24.9%[46.1 µM]	-15.9%	42.7*
CCOC(=O)c1ccc(NCc2nc3ccccc3[nH]2)cc1	72.9*	1.1%	0.1%	-2.4%	i	53.4*
O=C(Cc1ccccc1)Nc1ccc2oc(-c3ccncc3)nc2c1	33.3	-0.7%	-1.1%	-7.1%	.	15.3
C#CCN1C(=O)S/C(=C\c2ccc(N3CCOCC3)cc2C)C1=O	69.8*	10.8%	-1.2%	?	-5.7%	24.2*
CCn1nnc(NC(=O)c2sc3ccccc3c2Cl)n1	65.7*	?	-16.5%	?	.	42.3*
O=C(CCCOc1ccc(Cl)cc1Cl)N/N=C/c1ccccc1O	8.8	?	?	?	7.08µM*	5.9
O=C(NCc1csc(-c2cccs2)n1)C1CCC1	48.0*	.	.	.	.	37.5*
O=C(NN=C1CCCC1)c1ccc(O)cc1	42.0*	.	.	.	.	30.0*
COc1ccccc1CNC(=O)Cc1c(C)c2c(cc(C)c3c(C)c(C)oc32)oc1=O	.	15.4%[46.1 µM]	-7.7%	13.9%[46.1 µM]	-5.0%	.
Cc1ccc(C(=O)NCCc2nnc3ccc(SCC(=O)N4CCCCC4)nn23)cc1	16.5	-1.1%	-1.8%	-10.7%	i	16.0
Cc1cc(NCCCn2ccnc2)n2nc(-c3ccc(F)cc3)cc2n1	29.2*	?	-18.6%	0.9%	i	20.3*
C=CC[C@@H]1C=C[C@H](ON=C[C@@H](C)[C@H](OCc2ccccc2)C(C)C)[C@H](CO)O1	.	?	.	-10.4%[14.2 µM]	.	.
CCN(CC)CCNC(=O)c1ccc(NS(C)(=O)=O)cc1	.	-5.9%	.	12.3%	.	.
